This is a sample that favours compounds with a hit; in the whole collection about 4.3% have one here.
BoNT-A LC inh2 – BoNT/A light chain protease inhibitors, primary screen, biochemical, flow cytometry, MLPCN library. multiplex microsphere protease substrate cleavage. Botulinum neurotoxin type A light chain protease (Clostridium botulinum A str. ATCC 3502). hit rate 0.17% among 360,000. AID 588499, 2011. inhibition, % at 10 µM
Anthrax LF prot – Bacillus anthracis LF protease inhibitors, primary screen, biochemical, multiplex microsphere, MLPCN library. hit rate 0.12% among 360,000. Lethal factor (Bacillus anthracis), P15917. multiplex microsphere protease cleavage assay. inhibition, % at 10 µM
Target sequence (P15917 whole entry, looked up): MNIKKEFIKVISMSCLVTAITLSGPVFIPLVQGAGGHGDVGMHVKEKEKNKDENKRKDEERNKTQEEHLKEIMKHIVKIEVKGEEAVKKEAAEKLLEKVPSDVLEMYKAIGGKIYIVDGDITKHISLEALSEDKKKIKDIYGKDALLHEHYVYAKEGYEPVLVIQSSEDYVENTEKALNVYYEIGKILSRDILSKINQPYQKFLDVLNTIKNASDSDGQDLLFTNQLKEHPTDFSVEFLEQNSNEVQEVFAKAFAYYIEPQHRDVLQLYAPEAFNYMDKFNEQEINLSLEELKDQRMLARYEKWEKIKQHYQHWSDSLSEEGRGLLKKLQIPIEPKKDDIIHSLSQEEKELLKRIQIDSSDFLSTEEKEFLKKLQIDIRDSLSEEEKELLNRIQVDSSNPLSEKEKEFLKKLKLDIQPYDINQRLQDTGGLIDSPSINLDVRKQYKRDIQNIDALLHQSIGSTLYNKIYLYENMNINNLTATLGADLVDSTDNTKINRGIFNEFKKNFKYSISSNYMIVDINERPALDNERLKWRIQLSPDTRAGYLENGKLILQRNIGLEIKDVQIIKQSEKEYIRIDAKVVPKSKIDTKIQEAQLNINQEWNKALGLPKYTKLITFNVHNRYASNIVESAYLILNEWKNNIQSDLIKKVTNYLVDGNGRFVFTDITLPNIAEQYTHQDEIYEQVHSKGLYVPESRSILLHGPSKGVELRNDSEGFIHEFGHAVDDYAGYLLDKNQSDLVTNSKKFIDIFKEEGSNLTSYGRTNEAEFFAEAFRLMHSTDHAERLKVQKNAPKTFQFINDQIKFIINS
PfHsp40 yeast – rescue of yeast from PfHsp40 toxicity, primary screen, S. cerevisiae, ATP luminescence; S. cerevisiae expressing PfHsp40, growth rescue; growth rescue, % at 12.5 µM; hit rate 0.68% among 340,000; AID 504582, 2011; in the data active = growth rescue above about 28%, passing the limit was not always enough; inconclusive = no clear call, values can overlap the other calls;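 also: yeast W303a lacking pdr1 and pdr3 grown in galactose medium; growth measured after three days at 30 °C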
BoNT F protease – BoNT/F light chain protease inhibitors, primary screen, biochemical, flow cytometry, MLPCN library | inhibition, % at 10 µM | Botulinum neurotoxin type F light chain protease (Clostridium botulinum) | AID 588497, 2011 | Multiplex microsphere protease cleavage assay | hit rate 0.22% among 360,000; in the data active = inhibition above about 35%, passing the limit was not always enough; inconclusive = no clear call, values can overlap the other calls
MazEF act – activators of E. coli MazEF toxin-antitoxin RNase, primary screen, biochemical, fluorescence, uHTS; Endoribonuclease toxin MazF (Escherichia coli (strain K12)), P0AE70; FAM/BHQ RNA-DNA oligo cleavage fluorescence, 5 h; activation, % at 20 µM; hit rate 0.32% among 350,000; in the data active = activation above about 50%
Autofluor counter – flagged as autofluorescent in microsphere protease counterscreen; compound autofluorescence counterscreen, microsphere flow cytometry; hits give high values; fluorescence intensity (concentration not given with the values); hit rate 3.1% among 360,000; AID 624483; in the data active = fluorescence intensity above about 16000; inconclusive = no clear call, values can overlap the other calls
Hits are given with their value. Rule as the data show it, unless noted: active = inhibition above about 30%; inconclusive = no clear call, values can overlap the other calls; inactive = below that.

`O=C1c2ccccc2NC(c2ccc(-c3cccc(F)c3)o2)N1O` (stereo unspecified) gave BoNT-A LC inh2 inactive, Anthrax LF prot inactive, PfHsp40 yeast 109, BoNT F protease inactive, MazEF act inactive and Autofluor counter inactive.
Cc1ccccc1-c1nc(CS(=O)(=O)CC(=O)NCCCN2CC(C)CC(C)C2)c(C)o1 (stereo unspecified) was read as BoNT-A LC inh2 inactive, Anthrax LF prot inactive, PfHsp40 yeast inactive, BoNT F protease inactive, MazEF act inactive and Autofluor counter inactive.
For CCOC(=O)c1[nH]c2cc3c(cc2c1CCCN1C(=O)c2ccccc2C1=O)OCCO3 the results were BoNT-A LC inh2 inconclusive, Anthrax LF prot inactive, PfHsp40 yeast inactive, BoNT F protease inactive, MazEF act inactive and Autofluor counter 19746.
Screening Cc1cc(C)nc(N/C(=N\S(=O)(=O)Cc2ccccc2)Nc2cccc(Cl)c2C)n1 returned BoNT-A LC inh2 inactive, Anthrax LF prot inactive, PfHsp40 yeast inactive, BoNT F protease inactive, MazEF act inactive and Autofluor counter 21814.
Screening Cc1ccc(NC(=O)Nc2ccc(C(=O)N3CCOCC3)cc2)cc1 returned BoNT-A LC inh2 inactive, Anthrax LF prot inactive, PfHsp40 yeast inactive, BoNT F protease inactive, MazEF act inactive and Autofluor counter inactive.
`Cc1cc2oc(=O)c3c(c2cc1OCc1nn[nH]n1)CCCC3` gave BoNT-A LC inh2 inactive, Anthrax LF prot inactive, PfHsp40 yeast inactive, BoNT F protease inactive, MazEF act inactive and Autofluor counter inactive.
For CSc1nc(N)nc2c1ncn2CC(=O)NCc1ccc2[nH]ccc2c1 the results were BoNT-A LC inh2 inactive, Anthrax LF prot inactive, PfHsp40 yeast inactive, BoNT F protease inactive, MazEF act inactive and Autofluor counter inactive.
Screening CCC(=O)Nc1cc(C(=O)OCC(=O)c2ccc(Cl)cc2Cl)ccc1C returned BoNT-A LC inh2 inactive, Anthrax LF prot inactive, PfHsp40 yeast inactive, BoNT F protease inactive, MazEF act inactive and Autofluor counter inactive.
Cc1ccc(O)c(Nc2c3ccccc3nc3ccccc23)c1 was read as BoNT-A LC inh2 inactive, Anthrax LF prot inactive, PfHsp40 yeast inactive, BoNT F protease inactive, MazEF act inactive and Autofluor counter inactive.
`Cc1ccccc1-c1nc(CN2CCC(C(=O)NC3CC3)CC2)c(C)o1` gave BoNT-A LC inh2 inactive, Anthrax LF prot inactive, PfHsp40 yeast inactive, BoNT F protease inactive, MazEF act inactive and Autofluor counter inactive.
`Cc1ccc(C2(CC(=O)O)CCOC(C)(C)C2)cc1` (stereo unspecified) gave BoNT-A LC inh2 inconclusive, Anthrax LF prot inactive, PfHsp40 yeast inactive, BoNT F protease inactive, MazEF act inactive and Autofluor counter 19797.
Screening O=C(Nc1cccc(C(F)(F)F)c1)c1cccnc1N1CCOCC1 returned BoNT-A LC inh2 inactive, Anthrax LF prot inactive, PfHsp40 yeast inactive, BoNT F protease inactive, MazEF act inactive and Autofluor counter inactive.
Screening COc1ccc(/C=[N+](\[O-])C2N(c3ccccc3)C(=S)SC2(C)C)cc1OC (stereo unspecified) returned BoNT-A LC inh2 inactive, Anthrax LF prot inactive, PfHsp40 yeast inactive, BoNT F protease inactive, MazEF act inactive and Autofluor counter inactive.
For Nc1ccn(C2CCCCO2)c(=O)n1 (stereo unspecified) the results were BoNT-A LC inh2 inactive, Anthrax LF prot inactive, PfHsp40 yeast inactive, BoNT F protease inactive, MazEF act inactive and Autofluor counter inactive.
`Cc1cc(=O)oc2cc(O)cc(O)c12` gave BoNT-A LC inh2 inactive, Anthrax LF prot inactive, PfHsp40 yeast inactive, BoNT F protease inactive, MazEF act inactive and Autofluor counter inactive.
`CCOC(=O)CNC(=O)COc1coc(CN2CCN(c3ccccc3F)CC2)cc1=O` gave BoNT-A LC inh2 38.3, Anthrax LF prot inactive, PfHsp40 yeast inactive, BoNT F protease inactive, MazEF act inactive and Autofluor counter inactive.
For Cc1ccc(C2CC(=O)N3CN(Cc4ccco4)CSC3=C2C#N)cc1 (stereo unspecified) the results were BoNT-A LC inh2 inactive, Anthrax LF prot inactive, PfHsp40 yeast inactive, BoNT F protease inactive, MazEF act inactive and Autofluor counter 20926.
CCOC(=O)/C(C#N)=C1\Nc2ccccc2N=C1N(CC(C)C)CC(C)C was read as BoNT-A LC inh2 37.5, Anthrax LF prot inactive, PfHsp40 yeast inactive, BoNT F protease inactive, MazEF act inactive and Autofluor counter inactive.
Cc1ccc(-c2nc3cc(Cl)ccc3o2)cc1 was read as PfHsp40 yeast inactive and MazEF act inactive.
For CCCN(CC(=O)Nc1ccccc1C)C(=O)CCN1C(=O)c2cccc([N+](=O)[O-])c2C1=O the results were BoNT-A LC inh2 inactive, Anthrax LF prot inactive, PfHsp40 yeast inactive, BoNT F protease inactive, MazEF act inactive and Autofluor counter inactive.
For Oc1c(C=C2N=c3ccccc3=N2)sc(=S)n1-c1ccc(F)cc1 the results were BoNT-A LC inh2 54, Anthrax LF prot 34, PfHsp40 yeast inactive, BoNT F protease inactive, MazEF act inactive and Autofluor counter inactive.
`Cc1nc2c(oc3ccccc32)c(=O)o1` gave BoNT-A LC inh2 inactive, Anthrax LF prot inactive, PfHsp40 yeast inactive, BoNT F protease inactive, MazEF act inactive and Autofluor counter 16908.
Screening CCOC(=O)c1cnn(-c2cc(C(C)(C)C)nc3c(-c4ccccc4)c(C)nn23)c1N returned BoNT-A LC inh2 inconclusive, Anthrax LF prot inactive, PfHsp40 yeast inactive, BoNT F protease inactive, MazEF act inactive and Autofluor counter 26542.
For O=C(/C=C/[C@H]1O[C@@H](n2ccc(=O)[nH]c2=O)[C@H](O)[C@@H]1O)NCCN1CCCCC1 the results were BoNT-A LC inh2 inactive, Anthrax LF prot inactive, BoNT F protease inactive and Autofluor counter inactive.
Screening CCOC(=O)Cc1cc(=O)n2[nH]c(C(C)(C)C)cc2n1 returned BoNT-A LC inh2 inconclusive, Anthrax LF prot inactive, PfHsp40 yeast inactive, BoNT F protease inconclusive, MazEF act inactive and Autofluor counter inactive.
Screening CCOc1ccc(C(C)(N)C(=O)O)cc1 (stereo unspecified) returned BoNT-A LC inh2 inconclusive, Anthrax LF prot inactive, PfHsp40 yeast inactive, BoNT F protease inactive, MazEF act inactive and Autofluor counter 22131.
Screening Cc1ccc(S(=O)(=O)N2CCN(C(=O)c3sccc3-c3ccccc3)CC2)cc1 returned BoNT-A LC inh2 inactive, Anthrax LF prot inactive, PfHsp40 yeast inactive, BoNT F protease inactive, MazEF act inactive and Autofluor counter inconclusive.
`Cc1cnc(CNC(=O)c2csc(COCCO)n2)cn1` gave BoNT-A LC inh2 inactive, Anthrax LF prot inactive, BoNT F protease inactive and Autofluor counter inactive.

Screening results (PubChem)
